Experimental data from PubChem BioAssay AID651692 (Broad Institute, 2012).
Measured potencies and affinities stand elsewhere. Calls of active or inactive are those of the source.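 The calls were made as follows: active = fitted half-maximal concentration for loss of cell signal no higher than twice the top valid tested concentration; inconclusive = flat curve at 30 to 70% inhibition, or poor fit; inactive = flat within 30%, signal rise, or potency above limit.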

Experiment: MDA-MB-231 cell growth inhibition, dose response, cytotoxicity control for RAD54 inhibitor project, CellTiter-Glo luminescence, cherry-pick (AID 651692);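 also: more negative values mean stronger loss of viable cell signal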
Settings: MDA-MB-231 viability, 24 h; series mostly up to 26 µM

Row | Compound | outcome
1 | COc1ccc(N2C(=O)CSC23CCCCC3)cc1 | inactive
2 | COc1cc2c(C#N)c(N3CCN(C)CC3)nc(N)c2c(N)n1 | inactive
3 | c1ccc(-c2nnc(SCc3nc4ccccc4[nH]3)o2)cc1 | inactive
4 | C=CCc1ccccc1OCC(O)CN1CCN(CCN2C(=O)c3cccc4cccc(c34)C2=O)CC1 (configuration not stated) | inactive
5 | Nc1c(C(=O)NCCN2CCOCC2)c2nc3ccccc3nc2n1-c1ccccc1 | inactive
6 | CN(C)CCCNc1nc2cc(-c3cccc(Cl)c3)sc2c(=O)n1C | inactive
7 | COc1ccc(CCNC(=O)c2cc3c(=O)n4ccccc4nc3n(CCCN3CCOCC3)c2=N)cc1OC | inactive
